MCL1 BIM primary – inhibitors of MCL1 binding to BIM-BH3, primary screen, biochemical, fluorescence polarization; Induced myeloid leukemia cell differentiation protein Mcl-1 (Homo sapiens), Q07820; GST-MCL1 / FITC-Bim-BH3 fluorescence polarization; inhibition, % at 10.9 µM; 0.68% of 320,000 active; AID 2057, 2009;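 active = inhibition above the mean inhibition of all tested compounds plus 3 SD, set per campaign, cut at about 40% in these data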;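 also: 0% = DMSO wells and 100% = unlabeled Bim-BH3 peptide control; higher means more loss of mP so more displacement of Bim peptide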
Target sequence (Q07820 whole entry, looked up): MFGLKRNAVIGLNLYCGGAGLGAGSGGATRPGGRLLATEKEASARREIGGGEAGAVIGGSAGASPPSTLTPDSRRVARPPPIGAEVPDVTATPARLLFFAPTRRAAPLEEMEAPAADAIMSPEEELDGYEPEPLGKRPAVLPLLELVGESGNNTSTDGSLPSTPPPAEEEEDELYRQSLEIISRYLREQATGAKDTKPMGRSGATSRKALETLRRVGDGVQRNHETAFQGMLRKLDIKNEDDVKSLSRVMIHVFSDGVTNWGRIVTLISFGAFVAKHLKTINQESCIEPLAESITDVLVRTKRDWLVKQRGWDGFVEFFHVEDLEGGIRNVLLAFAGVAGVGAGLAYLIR
E coli Lon inh – inhibitors of E. coli Lon protease, primary screen, biochemical, fluorescence polarization | P0A9M0 | purified E. coli Lon protease | inhibition, % at 7.94 µM | 0.42% of 360,000 active; in the data active = inhibition above about 13%, passing the limit was not always enough;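 also: 0% = enzyme with probe and DMSO and 100% = no enzyme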
GLD-1 RNA inh – GLD-1/TGE RNA complex disruptors, primary screen, biochemical, fluorescence polarization | purified GLD-1 + fluorescein TGE RNA | inhibition, % at 5.96 µM | 0.44% of 320,000 active | AID 2280, 2010;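 active = percent inhibition above a per-plate cutoff, the plate mean of test compounds plus 3 SD, cut at about 30% in these data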;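 also: 0% = DMSO wells with GLD-1 and probe and 100% = wells lacking GLD-1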
BCLXL inh – inhibitors of human Bcl-xL, primary screen, biochemical, fluorescence polarization, HTS | inhibition, % at 10.9 µM | 0.7% of 320,000 active | GST-Bcl-xL / FITC-Bim BH3 peptide fluorescence polarization | Bcl-2-like protein 1 (Homo sapiens), Q07817 | AID 2129, 2009;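 active = inhibition above the mean of all tested compounds plus 3 SD, cutoff set per campaign, cut at about 30% in these data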;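 also: 0% = DMSO wells and 100% = unlabeled Bim-BH3 peptide competitor; inhibitors lower millipolarization by displacing the labeled peptide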
Target sequence (Q07817 whole entry, looked up): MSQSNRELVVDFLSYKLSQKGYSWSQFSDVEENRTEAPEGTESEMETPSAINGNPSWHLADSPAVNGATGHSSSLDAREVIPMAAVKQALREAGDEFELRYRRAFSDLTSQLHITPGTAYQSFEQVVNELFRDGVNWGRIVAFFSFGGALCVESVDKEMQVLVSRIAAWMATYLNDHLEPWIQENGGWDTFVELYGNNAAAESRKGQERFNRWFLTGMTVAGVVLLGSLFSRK
MEX-5 binding – MEX-5 zinc finger RNA-binding disruptors – biochemical, C. elegans, fluorescence polarization, MLPCN library, primary screen; Zinc finger protein mex-5 (Caenorhabditis elegans), Q9XUB2; MEX-5/FITC-TCR2 RNA binding; stronger effect = lower value; activity score (negative = inhibition of binding), % at 10 µM; 0.38% of 300,000 active;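 active = inhibition past about -25% in most replicates, and total fluorescence under double the plate's negative control median, limit read from the data; inconclusive = replicates evenly split on the limit, or fluorescence at least double controls; inactive = too little inhibition in most replicates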;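 also: 0% = DMSO and -100% = 5 µM competing unlabeled TCR2 RNA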
The depositor's hits bear a star; i = inactive; ? = inconclusive; . = no result shown. Hits are enriched below; roughly 1.4% of the tested compounds scored in any of these assays.

SMILES	MCL1 BIM primary	E coli Lon inh	GLD-1 RNA inh	BCLXL inh	MEX-5 binding
O=c1[nH]c2ccccc2n1C1CCN(C(c2ccccc2OC(F)(F)F)c2nnnn2-c2ccc3c(c2)OCCO3)CC1 (configuration not stated)	.	-3	.	.	.
O=S(=O)(c1ccccc1)N1Cc2ccccc2-n2nncc2C1	.	-6	.	.	.
CC(C(=O)Nc1ccc(Br)cc1C(=O)c1ccccc1)N1CCCCC1 (configuration not stated)	5	24*	2	7	1
O=C(N/N=C/c1c(O)n(Cc2ccco2)c(=O)[nH]c1=O)c1ccccc1O	26	-24	-9	6	-27*
Cc1c2ccncc2c(C)c2c1[nH]c1ccccc12	88*	-1	0	66*	-2
CCOP(=O)(OCC)C(O)c1ccc(OC)c(OC)c1 (configuration not stated)	49*	-2	22	34*	1
CCc1cc2c(N3CCN(C)CC3)ncnc2s1	-3	-5	-2	4	0
CN(C)c1ccc(N=Cc2c(O)n(CCC3=CCCCC3)c(=O)[nH]c2=O)cc1	7	-12	-2	7	-63*
CN(C)C(=O)Oc1ccc2nnc3ccnn3c2c1	29	-13	12	31*	-3
CN1C(=O)NC(=O)/C(=C/c2ccc([N+](=O)[O-])o2)C1=O	27	.	5	30*	-43*
CN1C(=O)NC(=O)/C(=C/c2ccc([N+](=O)[O-])s2)C1=O	18	-26	11	14	-11
Cc1cc(C)cc(-n2c(O)c(C=Nc3ccc(N4CCOCC4)cc3)c(=O)[nH]c2=S)c1	-27	-27	-6	-17	-52*
O=C1NCN(c2ccccc2)C12CCN(C(c1ccccc1OC(F)(F)F)c1nnnn1Cc1ccccc1)CC2 (configuration not stated)	.	-5	.	.	.
COc1ccc(N=Nc2c(O)[nH]c(=S)[nH]c2=O)cc1	-88	-66	-85	-42	0
S=C(N1CCCCCC1)N1CC1	.	-13	.	.	.
S=C(NCCc1ccccc1)N1Cc2cc(N3CCCCC3)ccc2-n2nncc2C1	.	-15	.	.	.
O=C1NC(=O)N(c2ccccc2)C(=O)/C1=C\c1ccc([N+](=O)[O-])o1	42*	.	12	36*	-2
CCCCC(=O)N/N=C/c1c(O)n(Cc2ccco2)c(=O)[nH]c1=O	4	-31	-9	-1	-3
c1ccc2c(c1)[nH]c1cnccc12	1	-3	2	2	1
CCCn1cc2c3c(cccc31)C1CC(C)CN(C)C1C2 (configuration not stated)	.	.	.	.	-27*
COC(=O)[C@@H]1N=C(c2ccc(OC)cc2)O[C@]12C(=O)N(C)c1ccc(Cl)cc12	.	-9	.	.	.
O=C1NC(=O)N(c2ccccc2)C(=O)/C1=C\c1ccc([N+](=O)[O-])s1	35	.	-2	20	.
O=C1NC(=O)C(=Cc2cc3c(cc2[N+](=O)[O-])OCO3)C(=O)N1	19	4	13	32*	-12
COCCNC(=O)c1c(N)n(Cc2ccco2)c2nc3ccccc3nc12	17	-18	8	13	-1
C=C1C(=O)OC2CC3(C)OC3C3OC3C3=CC(OC3=O)C12 (configuration not stated)	.	-6	.	.	.
SMILES	MCL1 BIM primary	E coli Lon inh	GLD-1 RNA inh	BCLXL inh	MEX-5 binding
CN1CCN(c2ncnc3c2cnn3C)CC1	30	2	11	39*	.
CN(C)C(CNC(=O)Cc1c(Cl)cccc1Cl)c1ccccc1 (configuration not stated)	-4	-1	5	-2	-1
CCCN1CCc2cc(O)cc3c2[C@H]1Cc1ccc(O)c(O)c1-3	37	-3	1	32*	-82*
Cn1c(O)c(/C=C/C=Nc2ccccc2)c(=O)n(C)c1=S	-25	i	-61	55*	-1
COC(=O)C1=C(c2ccc(OC)c(OC)c2)C[C@@H]2CC[C@H]1N2C(=O)NCCOc1ccccc1Cl	-5	-9	-5	-3	.
CN1C(=O)NC(=O)/C(=C\c2ccc([N+](=O)[O-])o2)C1=O	39	-9	23	39*	-61*
O=C1NC(=O)N(Cc2ccc(F)cc2)C(=O)/C1=C\C=C\c1ccco1	-55	-184	-46	-39	0
COc1ccc(/C=C/C(=O)c2c(O)n(CCC3=CCCCC3)c(=O)[nH]c2=O)cc1OC	-2	-13	-2	-2	-47*
CC/C(=C\C=C\[C@@H]1C=C[C@@H]2CCC[C@H]2[C@@H]1C(=O)c1ccc[nH]1)[C@@H]1O[C@@H]([C@@H](C)C(=O)O)CC[C@@H]1C	32	.	14	34*	?
Cc1cccc(N2C(=O)NC(=O)/C(=C/c3cc4c(cc3[N+](=O)[O-])OCO4)C2=O)c1	119*	9	77*	118*	-69*
CCOC(=O)[C@]12Cc3cc(Cl)ccc3[C@H]1N(C1CCCCC1)C(=O)c1ccccc12	.	-8	.	.	.
O=C1NC(=O)N(Cc2ccccc2)C(=O)/C1=C\c1ccco1	-2	-96	-31	-13	-30*
O=C1NC(=O)C(=Cc2ccccc2[N+](=O)[O-])C(=O)N1	.	-6	.	.	.
O=c1[nH]c(=O)n(-c2cccc(Cl)c2)c(O)c1/C=N/c1ccccn1	-18	-42	-13	-14	-29*
CSc1nc(N)c(N=Nc2ccc([As](=O)(O)O)cc2)c(=O)[nH]1	8	-6	-2	10	-34*
COc1ccc(-n2nnnc2C(c2cccc3ccccc23)N2CCC3(CC2)C(=O)NCN3c2ccccc2)cc1 (configuration not stated)	.	-7	.	.	.
Cc1cccc(C)c1-n1nnnc1C(C1CC1)N1CCC2(CC1)C(=O)NCN2c1ccccc1 (configuration not stated)	.	-2	.	.	.
COc1ccc(N2C(=O)NC(=O)/C(=C\c3ccccc3[N+](=O)[O-])C2=O)cc1	7	5	-6	6	1
CCNC(=S)N(C)CCc1cc2c(c(OC)c1C=C1C(=O)N(C)C(=O)N(C)C1=O)OCO2	7	-4	-3	4	-11
NS(=O)(=O)c1ccc(-c2ccc(C=C3C(=O)NC(=S)NC3=O)o2)cc1	-26	.	-5	-16	-49*
CC(C)(C)OC(=O)c1c(N)n(Cc2ccco2)c2nc3ccccc3nc12	41*	-14	48*	53*	-8
CN(C)[C@@H]1C(=O)C(C(N)=O)=C(O)[C@@]2(O)C(=O)C3=C(O)c4c(O)cccc4[C@@](C)(O)[C@H]3C[C@@H]12	90*	.	14	43*	-59*
CCOP(=O)(C#Cc1ccccc1)C(O)c1ccc(Br)cc1 (configuration not stated)	7	1	5	3	1

Source: PubChem
